Results: PubChem BioAssay AID624417 (National Center for Advancing Translational Sciences (NCATS), 2012)
The campaign covered roughly 410,000 compounds. About 6,400 (1.6%) were called active. Inconclusive results (about 20%) are left out. Calls follow the shape of the dose curve; as a rule, active = well fitted inhibition curve with a large enough effect; inconclusive = small, poorly fitted or top-dose-only effect; inactive = no such curve, though single readings can be large or run the other way. Shown is part of a subset that was picked to be rich in actives.

biological target: Glucagon-like peptide 1 receptor (Homo sapiens) (UniProt P43220); test: qHTS of GLP-1 Receptor Inverse Agonists (Inhibition Mode); details: HEK293 GLP-1R CRE-luciferase, luminescence, 24 h, GLP-1R form is constitutively active; series mostly up to 38.3 µM; activity change, negative = inhibition: at the top concentration; also: nearly all actives have a fitted effect of over 55% in size
From the text: The overall goal of this project was to develop a novel assay for discovering small molecule ligands for class B1 G protein-coupled receptors (GPCRs). Very few agonists (or inverse agonists in inhibition mode) with generally weak activity for this entire group of physiologically important receptors are known to date. To establish proof-of-principle that this critical bottleneck can be overcome with a suitable screening approach, our studies focused on the class B1 receptor for glucagon-like peptide-1 (GLP-1R), a potential therapeutic target for diabetes and neurodegenerative disease. The assay was developed using a cell-based functional readout. Toward this goal, stably transfected HEK293 cell clones were established that co-express (i) a cAMP-responsive luciferase reporter gene, and (ii) constitutively active GLP-1R that upon ligand interaction inhibit (inverse agonists) the luciferase activity. In addition, two control cell lines were developed: (i) one that express only the cAMP-responsive reporter gene to enable initial exclusion of GLP-1R independent effects of candidate probes; and (ii) one with the reported gene cloned with another constitutively active orphan receptor GPR119 to enable exclusion of GLP-1R independent inhibitor effects of candidate inverse agonists. To that end, this assay was optimized for 1536-well format and screened against the MLSMR. […] NIH Molecular Libraries Probe Production Network [MLPCN] NIH Chemical Genomics Center [NCGC] Grant: NS064851 PI Name: Martin Beinborn, Tufts Medical Center
Six ul of cell suspension (200 cells/uL in DMEM + 10% Nu serum + 1% pen-strep) is dispensed in a white solid 1536-well plate. The plates are incubated for 12 hours at 37 deg C at 5% CO2 followed by addition of 23 nL compounds. After 24 hr incubation at 37 deg C and 5% CO2, 3 uL of luciferase assay detection reagent is added. A luminescence read is obtained on the PerkinElmer Viewlux after 12 min incubation at room temperature.
% is scaled to controls: 0 for no effect and ±100 for the full control effect; potency is read from the fitted curve at half-maximal effect.

Chain of Glucagon-like peptide 1 receptor (Homo sapiens) (P43220 whole entry, looked up): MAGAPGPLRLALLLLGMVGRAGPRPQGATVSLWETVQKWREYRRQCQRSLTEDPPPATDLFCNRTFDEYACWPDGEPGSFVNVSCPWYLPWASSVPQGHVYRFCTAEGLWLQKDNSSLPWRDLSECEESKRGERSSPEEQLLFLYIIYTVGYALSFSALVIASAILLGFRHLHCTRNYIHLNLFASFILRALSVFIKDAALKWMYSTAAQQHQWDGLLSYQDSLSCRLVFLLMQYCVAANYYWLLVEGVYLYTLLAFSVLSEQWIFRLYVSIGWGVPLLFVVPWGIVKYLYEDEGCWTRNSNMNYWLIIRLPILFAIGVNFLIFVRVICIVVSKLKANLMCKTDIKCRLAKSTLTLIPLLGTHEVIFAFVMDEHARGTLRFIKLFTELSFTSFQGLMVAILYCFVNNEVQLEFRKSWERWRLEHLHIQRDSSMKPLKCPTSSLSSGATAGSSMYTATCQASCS

Structure (SMILES) | activity change, negative = inhibition | Potency
O=C(COC(=O)c1cccc(Cl)c1Cl)NC1CCCCCC1 | -2.12% (inactive) | 
Cc1cccc(-c2noc(-c3ccc(F)cc3)n2)c1 | 1.87% (inactive) | 
CN1CCN(CCNC(=O)Nc2ccc([N+](=O)[O-])cc2)CC1 | -11.5% (inactive) | 
CC(C)c1cc(Cn2c3ccccc3c(=O)n2C(C)Cn2cc(C3CC3)nn2)on1 (stereo unspecified) | 7.54% (inactive) | 
COc1ccc(C(C(=O)Nc2c(C)cccc2C)N2CCN(c3ccc(C)cc3)CC2)cc1 (stereo unspecified) | 3.35% (inactive) | 
Cc1cccc(Nc2ccccc2C(=O)NCc2ccco2)c1C |  | 12.6 µM (active)
CC1(C)CC(=O)C=C(c2ccccc2CO)C1=O | 7.06% (inactive) | 
OC(COc1ccc2c(c1)CCC2)CN1CCN(c2cccc(Cl)c2)CC1 (stereo unspecified) |  | 10 µM (active)
Cc1ccc(-n2ncc3c2ncn2nc(-c4ccco4)nc32)c(C)c1 | 7.56% (inactive) | 
CC(C)(C)C(=O)COC(=O)c1cc(S(=O)(=O)N2CCCCC2)ccc1N1CCOCC1 | -11.3% (inactive) | 
Cc1ccc(NC(=S)N/N=C2/CCCc3c(C)cc(C)cc32)cc1 | 6.24% (inactive) | 
Cc1csc(=O)n1CCC(=O)OCC(=O)Nc1ccc(N2CCOCC2)cc1 | 1.06% (inactive) | 
CCCCNC(=S)N/N=C1\CCCCc2ccccc21 |  | 11.2 µM (active)
CC(C)Cc1ccc(-c2cc3nc(NCc4cccc(Cl)c4)ccn3n2)cc1 |  | 2.82 µM (active)
Cc1cc(-n2nc(C)cc2C)n2nc(C)c(-c3ccccc3)c2n1 | -10.6% (inactive) | 
N#CCSc1nc2c(c(=O)n1Cc1ccccc1)C1(CCCC1)Cc1ccccc1-2 |  | 3.98 µM (active)
C[N+](C)(C)CCNC(=O)c1c[nH]c2ccccc12 | 15.7% (inactive) | 
OCCc1ccc(NCCc2ccco2)cc1 | 19.7% (inactive) | 
O=C(NC1CCCC1)C1CCN(C(=O)Nc2cccc(Cl)c2)CC1 | -7.43% (inactive) | 
CCCNC(=O)C1(C)CCCN(C(=O)c2oc3ccccc3c2C)C1 (stereo unspecified) | 17.5% (inactive) | 
CC(C)(C)S(=O)N1Cc2cc(C(=O)NCCCN3CCOCC3)nc(-c3cccc(-c4cc5ccccc5o4)c3)c2[C@H]1CCO (stereo partly specified) | 4.49% (inactive) | 

Structure (SMILES) | activity change, negative = inhibition | Potency
Cc1cccc(N2CCN(C(=O)c3cccc(N4C(=O)C5C6C=CC(C6)C5C4=O)c3)CC2)c1C (stereo unspecified) | 1.97% (inactive) | 
CC(C)(O)C1=C[N+](=O)CC=C1 | 4.83% (inactive) | 
COC(=O)[C@]12CCCCC=C1N(Cc1ccc3c(c1)OCO3)C(=O)[C@H](CC(=O)N1CCOCC1)C2 | -70.8% (inactive) | 
CC(=O)c1cccc(Nc2ccc3cc(S(=O)(=O)N4CCC(C)CC4)ccc3n2)c1 | -17.5% (inactive) | 
COC(=O)c1ccc2nc(-c3ccccc3)c(Cc3ccc(OC)cc3C)n2c1 | 0.241% (inactive) | 
COc1cc(OC)c(C(=O)N2CCCC2)cc1OC | 9.35% (inactive) | 
CC1(C(=O)NS(=O)(=O)c2ccccc2)CCN1C(=O)c1ccccc1 (stereo unspecified) | 22.7% (inactive) | 
CSc1ccc(CN2CCC2(C)C(=O)Nc2ccc(C)c(O)c2)cc1 (stereo unspecified) | -23.4% (inactive) | 
COc1ccccc1C(=O)NC(=S)Nc1ccc(N2CCOCC2)cc1 | -5.24% (inactive) | 
CC(=O)c1cccc(-c2cnc3c(NC=O)cc(-c4ccccc4Oc4ccccc4)cn23)c1 | -19.1% (inactive) | 
CCC(C)CN1C(=O)CSCC1(C)C(=O)NCc1ccccc1 (stereo unspecified) | 2.26% (inactive) | 
O=C(NCCc1csc(-c2ccccc2)n1)c1ccccc1F | -18.6% (inactive) | 
COc1cc2c(cc1OC)C(Nc1ccc(S(N)(=O)=O)cc1)=NC(C)(C)C2 | 120% (inactive) | 
Cc1cc(C)n2c(NCc3ccccc3)c(CC(C)C)nc2n1 | 17.8% (inactive) | 
CCc1cccc(CC)c1N1C(=O)CC(Sc2ccccc2N)C1=O (stereo unspecified) | -11.6% (inactive) | 
O=C(c1[nH]ncc1-c1ccc(Cl)cc1)C1CO1 (stereo unspecified) |  | 11.2 µM (active)
Cc1ccc(OCC(=O)Nc2ccc(N3CCN(C(=O)c4ccco4)CC3)cc2)c(C)c1 |  | 7.94 µM (active)
Cc1cc(Cl)ccc1OCCCC(=O)NCc1ccccn1 | 15.3% (inactive) | 
OC(CNCC1CCCO1)Cn1c2ccc(Br)cc2c2cc(Br)ccc21 (stereo unspecified) |  | 5.62 µM (active)
O=C(NCc1nnnn1-c1ccc(Cl)cc1)c1ccc2c(c1)OCO2 | -3.95% (inactive) | 
CCn1nc(C)cc1C(=O)N1CCCC(C(=O)c2cccc(OC)c2)C1 (stereo unspecified) | 32.6% (inactive) | 

Structure (SMILES) | activity change, negative = inhibition | Potency
O=C(CSc1ccc(-c2ccc(Br)cc2)nn1)NCC1CCCO1 (stereo unspecified) | -7.03% (inactive) | 
COCCNC(=O)c1cc2c(Br)ccc(Br)c2nc1N | 3.82% (inactive) | 
CCCC(=O)N1CCC1(C)C(=O)NCc1ccc(SC)cc1 (stereo unspecified) | 23.8% (inactive) | 
Cc1ccc(-c2noc(CSc3nnc(-c4ccc(Cl)cc4)n3C)n2)cc1 | 12.7% (inactive) | 
C=CCC[C@H](Cc1ccc(F)cc1)C(=O)OC[C@@H](NC(=O)[C@@H](CC=C)CC(=O)N[C@H](CO)Cc1ccccc1)C(C)(C)C |  | 7.94 µM (active)
CC(C)c1ccccc1OCC(O)CN(CC(O)COc1cccc2ccccc12)C(C)C (stereo unspecified) |  | 8.91 µM (active)
Cc1nc(C(F)(F)F)ccc1C(=O)N1CCC1(C)C(=O)NS(=O)(=O)c1ccc(F)cc1F (stereo unspecified) | 4.33% (inactive) | 
CC(C)c1c(C(=O)N/N=C/c2ccccc2C(=O)O)nnn1-c1nonc1N | -9.57% (inactive) | 
CN(C)CCCn1c(SCCN2C(=O)c3ccccc3C2=O)nc2ccccc2c1=O | 0.122% (inactive) | 
COc1cccc(CN2CCC(C(=O)NC(c3ccc4c(c3)OCO4)c3ccccn3)CC2)c1 (stereo unspecified) | -6.91% (inactive) | 
Cc1cc(NC(=O)c2ccc(F)cc2)ccc1NC(=O)c1ccco1 | -2.68% (inactive) | 
O=C(NCCCN1CCN(c2ccc(F)cc2)CC1)Nc1ccc([N+](=O)[O-])cc1 |  | 11.2 µM (active)
CCCCn1nnnc1C(c1ccccc1)N1CCN(c2ccccc2OC)CC1 (stereo unspecified) | -26.8% (inactive) | 
Cc1c(C(=O)Nc2ccccn2)oc2ccc(Br)cc12 | 7.51% (inactive) | 
CCCCN(CC)CCCNC(=O)CS(=O)(=O)Cc1nc(-c2cccc(OC)c2)oc1C | 0% (inactive) | 
COc1cccc(NC(=O)N(Cc2cn(C)c3ccccc23)C2CCCCCC2)c1 |  | 10 µM (active)
Cc1cccc2nc(-c3ccc(Cl)s3)c(Nc3ccc4c(c3)OCCO4)n12 |  | 10 µM (active)
Cc1cccnc1NC(=O)CSc1nnc(COc2ccc(C(C)C)cc2)n1C | 1.37% (inactive) | 
CCc1nc2c(OCc3ccc(F)c(F)c3)cccn2c1N(C)C(=O)c1ccco1 | -6.92% (inactive) | 
